G9a block – blocks human histone lysine methyltransferase G9a; Q96KQ7; G9a H3K9 monomethylation, AlphaScreen, 2 h; Potency, µM (highest dose often 102 µM), most hits filed as inhibitors; actives 8.8% (n = 350,000); further: nearly all actives have a fitted effect of over 75% in size
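Methyltransferase reactions run at room temperature for 2 h (20 nM enzyme, 500 nM biotin-H3K9 peptide, 20 uM SAM) after a 15 min compound preincubation; product detected by AlphaScreen beads and anti-H3K9me1 antibody.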
JMJD2A Tudor – JMJD2A Tudor domain (human) inhibition; O75164; AlphaScreen JMJD2A-Tudor / H3K4me3 peptide binding; Potency, µM (series often up to 114 µM), most hits filed as inhibitors; actives 4.4% (n = 390,000); AID 504339; further: nearly all actives have a fitted effect of over 50% in size
HP1b binding inh – HP1-beta chromodomain-methylated histone interaction inhibition; AlphaScreen HP1-beta / biotin-H3K9me3 peptide binding; actives 0.56% (n = 390,000); Potency, µM (series often up to 114 µM), usual class: inhibitors; P83916; further: nearly all actives have a fitted effect of over 70% in size
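HP1-beta protein (50 nM final) preincubated 30 min at room temperature with biotinylated H3(1-18)K9me3 peptide (50 nM) in PBS pH 7.4, 0.01% Tween-20, then compound added for 30 min. AlphaScreen streptavidin donor/nickel chelate acceptor beads (10 ug/mL final), 30 min dark, luminescence read.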
GLS inh – blocks human kidney-isoform glutaminase activity. Potency, µM (highest dose often 45.5 µM), hits mostly inhibitors. O94925. GLS enzymatic activity, qHTS titration. actives 0.21% (n = 410,000)
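Enzyme dispensed in phosphate buffer (45 mM, pH 8.2, 0.02% Tween-20), compounds pinned in, then 1 mM L-glutamine solution and the glutamate oxidase–HRP–Amplex Red mix added; fluorescence read immediately and again after 30 min at room temperature.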
BAZ2B block – blocks human BAZ2B; Q9UIF8; AlphaScreen BAZ2B-H3K14Ac peptide displacement; Potency, µM (titrated, usually from 114 µM), hits mostly inhibitors; actives 4.4% (n = 360,000); further: nearly all actives have a fitted effect of over 60% in size
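Compounds, titrated to a top concentration of 110 uM, were incubated 30 min at room temperature with preformed BAZ2B/acetyl-K14 H3 peptide complex (50 nM each). Proximity signal was measured by AlphaScreen after 20 min with beads.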
Of the large screens only hits and unclear results are named; the others gave an inactive call; ! = not confirmed by another sample. Shown are actives, neighbours in structure and some others; about 10% of the full set was active somewhere. The call rests on the fitted dose curve; in most records, active means well fitted curve in the direction sought with a large enough effect; inconclusive means small, poorly fitted or top-dose-only effect, or another doubt; inactive means no such curve, though single readings can be large; an effect the other way counts as inactive or inconclusive.

CN(C)CCNc1nc2sc3c(c2c(=O)n1Cc1ccccc1)CCCCC3	G9a block inconclusive, JMJD2A Tudor 50.1µM, BAZ2B block 35.5µM
Cc1ccc(OCc2nnc(SCC(=O)c3ccccc3)n2-c2ccccc2)cc1	G9a block inconclusive
O=C(O)c1ccc(Nc2cc(Cl)c3nonc3c2[N+](=O)[O-])cc1	G9a block 35µM
Cc1nc(N)sc1N=Nc1ccc(F)cc1	G9a block 45µM, JMJD2A Tudor inconclusive, HP1b binding inh inconclusive
Clc1ccc(Cl)c(-c2nc(-c3ccncc3)no2)c1	none
CSCC[C@H](NC(=O)N1CCn2c1nc1ccccc12)C(=O)NCc1ccc(F)cc1	none
Cc1ccc(/C=N/N2CCN(C3c4ccccc4-c4ccccc43)CC2)o1	JMJD2A Tudor 45µM, HP1b binding inh inconclusive, BAZ2B block 35µM (no result: G9a block)
COc1cccc(/C=N/Nc2ncnc(Cl)c2N)c1O	BAZ2B block 7.9µM
COc1cccc(-c2cc3c(=O)n(-c4ccccc4)c(=S)[nH]c3s2)c1	G9a block inconclusive
COc1ccc(NC(=O)COc2ccc(C(=O)OCC(=O)N(C(C)C)C(C)C)cc2OC)cc1	HP1b binding inh inconclusive
NC(=O)c1c(NC(=O)C2CCCO2)sc2c1CCCC2 (stereo not given)	G9a block 3.2µM, JMJD2A Tudor inconclusive, HP1b binding inh inconclusive
CC(=O)NCc1ccc(S(=O)(=O)N/N=C/c2ccccc2)cc1	G9a block 3.2µM
CCCC(c1nnnn1C(C)(C)CC)N(Cc1ccco1)Cc1cc2ccc(OC)cc2[nH]c1=O (stereo not given)	none
O=c1oc2ccccc2c(O)c1/C=N/c1ccccn1	none
COc1ccc(-c2oc3ccccc3c2C(=O)OCc2ccc([N+](=O)[O-])cc2)cc1	none (no result: G9a block)
CC(=O)N1CCN(CC(=O)Nc2sccc2C#N)CC1	JMJD2A Tudor 56µM
O=C(Nc1ccc2c(c1)OCCO2)c1coc2ccccc2c1=O	JMJD2A Tudor 28µM
Cc1ccc(-n2c(-c3ccco3)nc3nc4ccccc4nc32)cc1F	G9a block inconclusive
CCCc1ccc(-c2ccc(-c3noc(-c4ccncc4)n3)cc2)nc1	none
O=C(O)CNS(=O)(=O)c1ccc(C2CCCCC2)cc1	G9a block inconclusive
Cc1ccc(S(=O)(=O)N(CC(=O)Nc2ccccc2C(=O)O)c2ccccc2)cc1	none
C[C@]12CC[C@@H]3c4ccc(O)cc4CC[C@H]3[C@@H]1CC[C@@H]2O	G9a block 20µM!
CCN(CC)C(=O)Cn1cc(C(=O)C(=O)NCCCN2CCOCC2)c2ccccc21	none
Cc1cccc(NC(=O)CCNS(=O)(=O)c2cc(Br)cnc2N)c1C	G9a block inconclusive
CCOCCCNC(=O)CCNS(=O)(=O)c1ccc(C)cc1	none
CCOc1ccc(CN2CCN(C(=O)c3ccco3)CC2)cc1	G9a block 31.6µM, JMJD2A Tudor 20µM, HP1b binding inh inconclusive
CC1(C)Cc2cccc(OCC(=O)OCC(=O)Nc3ccccc3)c2O1	none
CC(C(=O)O)n1c2ccccc2c2cnn(C)c(=O)c21 (stereo not given)	G9a block 45µM
CS/C(Nc1cc(Cl)ccc1Cl)=C(/C#N)C(=O)c1ccco1	G9a block 14.1µM, JMJD2A Tudor inconclusive, BAZ2B block 56.2µM
c1ccc(CN2CCN(c3ncccn3)CC2)cc1	G9a block 25µM, JMJD2A Tudor 4.5µM, BAZ2B block inconclusive
COc1cccc(/C=C2/C(=O)NN(c3ccc(C)c(C)c3)C2=O)c1	G9a block 44.7µM
CCN(CC)CCCN1C(=O)C(=O)/C(=C(/O)c2ccc(OC)cc2)C1c1ccco1 (stereo not given)	none (no result: G9a block, BAZ2B block)
CC(C)OC(=O)c1cccc(C(=O)O)n1	G9a block 2.51µM, JMJD2A Tudor 7.08µM, BAZ2B block inconclusive
Cc1ccccc1C1NS(=O)(=O)N=C1N (stereo not given)	none
COc1ccc(N2CCN(CCC3Oc4cc([N+](=O)[O-])ccc4NC3=O)CC2)cc1 (stereo not given)	G9a block 18µM, JMJD2A Tudor inconclusive, HP1b binding inh inconclusive, BAZ2B block 28µM
Cc1cc(SCC#N)nc2ccccc12	none (no result: G9a block)
CCC(C)C(=O)OC1CCC=C2C=CC(C)C(CCC3CC(O)CC(=O)O3)C21 (stereo not given)	none (no result: G9a block, BAZ2B block)
Fc1ccc(N2CCN(Cc3ccccn3)CC2)cc1	G9a block 3.55µM, JMJD2A Tudor 11.2µM, HP1b binding inh inconclusive, BAZ2B block 50.1µM
COc1cccc(CN2CCC(C(=O)N3CCN(Cc4ccc5c(c4)OCO5)CC3)CC2)c1OC	JMJD2A Tudor 3.2µM, HP1b binding inh inconclusive
Cc1cc(C(=O)COC(=O)CCc2nc3ccccc3s2)c(C)n1C	G9a block inconclusive, JMJD2A Tudor inconclusive, BAZ2B block 50µM
CC(C)n1nc(C(=O)NNC(=O)c2ccncc2)c2ccccc2c1=O	G9a block inconclusive, BAZ2B block inconclusive
Cc1nc2nc(C)c(CCC(=O)NCCCN3CCN(c4cccc(Cl)c4)CC3)c(C)n2n1	G9a block 50.1µM!, JMJD2A Tudor inconclusive, BAZ2B block inconclusive
Cc1cc(C)n(-c2cc(C(=O)O)cc(C(=O)O)c2)n1	none
COc1ccccc1NC(=O)CN1CCN(CC(=O)Nc2cc(NC(C)=O)ccc2OC)CC1	G9a block 39.8µM
COc1ccc(N2CCn3c2nc2c3c(=O)n(CCCc3ccccc3)c(=O)n2C)c(OC)c1	G9a block 31.6µM, JMJD2A Tudor inconclusive, BAZ2B block inconclusive
COc1ccc(CCNc2nc(-c3ccccn3)cs2)cc1OC	G9a block inconclusive, JMJD2A Tudor inconclusive, BAZ2B block 22µM
O=C(/C=C/c1ccc(O)c(O)c1)OC1C(O)CC(OC(=O)/C=C/c2ccc(O)c(O)c2)(C(=O)O)CC1O (stereo not given)	G9a block 32µM, JMJD2A Tudor 22µM, GLS inh inconclusive
COc1ccccc1N1CCN(CCOc2c(OC)cccc2OC)CC1	G9a block 40µM
CC1CCCC(C)N1C(=O)CN1C(=O)C(C)(C)Oc2ccc(C(=O)NC3CCCCC3)cc21 (stereo not given)	none
COC(=O)CCCC1=CC2=CC(=O)C(C)(OC(=O)c3cccs3)C(=O)C2=CN1Cc1ccccc1 (stereo not given)	none
CCOC(=O)C1CCN(S(=O)(=O)Cc2ccc(Cl)cc2)CC1	none
CCOc1ccc(CCNC(=O)CCn2ccc3cc(S(=O)(=O)N4CCCC4)ccc32)cc1	none
COc1ccc(-n2ncc3c(N4CCC(C)CC4)ncnc32)cc1	none (no result: G9a block)
O=C(Cc1ccccc1)N(Cc1cccnc1)c1nc2c(Cl)cccc2s1	BAZ2B block inconclusive
c1ccc(-c2cn3nc4c(nc3n2)CCCC4)cc1	G9a block 50µM
CCOCCCNCC(=O)NC1(C)C2CCC(C2)C1(C)C (stereo not given)	G9a block inconclusive, JMJD2A Tudor 6.31µM, BAZ2B block 56.2µM
Cc1[nH]c(-c2ccc(F)cc2)cc1C(=O)N1CCN(c2ccccc2F)CC1	G9a block 71µM, JMJD2A Tudor inconclusive, HP1b binding inh inconclusive, BAZ2B block inconclusive
C/C(Nc1ccc(Cl)c(Cl)c1)=C1/CCOC1=O	none (no result: G9a block, JMJD2A Tudor, HP1b binding inh, BAZ2B block)
